Out of some 5,500 compounds screened, about 2,000 (36%) were called active. Roughly 18% stayed inconclusive and do not appear here. Cut-off read from the data, not from the text of the source: active = normalized growth mostly below about 0.91 (no sharp cut-off); inconclusive = no clear call, values can overlap the other calls; inactive = mostly above about 0.92. The list shows a part of the results.
Test: chemical genetic growth profiling, strain panel (AID 1159580);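 note: tested at 20 µM; growth read once vehicle control cultures reached saturation at 30 °C; 1 = growth at the plate median or of vehicle wells; lower values mean less growth of the strain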
Conditions: growth OD

Measured: normalized growth

Fc1ccc([C@@H]2CCNC[C@H]2COc2ccc3c(c2)OCO3)cc1
inactive: S. cerevisiae deletion strains, locus YJR075W, strain HOC1, hits give low values 1.03 | S. cerevisiae deletion strains, locus YKL009W, strain mrt4, hits give low values 1.03 | S. cerevisiae deletion strains, locus YKL068W, hits give low values 1 | S. cerevisiae deletion strains, locus YKL085W, strain MDH1 (second series), hits give low values 0.991 | S. cerevisiae deletion strains, locus YKL085W, strain MDH1, hits give low values 0.991 | S. cerevisiae deletion strains, locus YKL160W, strain elf1, hits give low values 0.99 | S. cerevisiae deletion strains, locus YKL190W, strain CNB1, hits give low values 1.01 | S. cerevisiae deletion strains, locus YKR001C, strain vps1, hits give low values 1.02 | S. cerevisiae deletion strains, locus YKR026C, strain gcn3, hits give low values 1.01 | S. cerevisiae deletion strains, locus YKR091W, strain srl3, hits give low values 0.999 | S. cerevisiae deletion strains, locus YLL001W, strain dnm1, hits give low values 1 | S. cerevisiae deletion strains, locus YLL026W, hits give low values 0.998 | S. cerevisiae deletion strains, locus YLL041C, strain sdh2, hits give low values 1 | S. cerevisiae deletion strains, locus YLR027C, strain aat2, hits give low values 1 | S. cerevisiae deletion strains, locus YLR039C, strain RIC1, hits give low values 1.09 | S. cerevisiae deletion strains, locus YLR058C, strain SHM2, hits give low values 1.01 | S. cerevisiae deletion strains, locus YLR102C, strain apc9, hits give low values 1.02 | S. cerevisiae deletion strains, locus YLR113W, strain HOG1, hits give low values 0.995 | S. cerevisiae deletion strains, locus YLR221C, strain rsa3, hits give low values 1.01 | S. cerevisiae deletion strains, locus YLR258W, strain gsy2, hits give low values 1.01 | S. cerevisiae deletion strains, locus YLR262C, strain YPT6 (second series), hits give low values 1.08 | S. cerevisiae deletion strains, locus YLR262C, strain YPT6, hits give low values 1.09 | S. cerevisiae deletion strains, locus YLR268W, strain sec22, hits give low values 0.989 | S. cerevisiae deletion strains, locus YLR320W, strain mms22, hits give low values 0.984 | S. cerevisiae deletion strains, locus YLR330W, strain CHS5, hits give low values 1.01 | S. cerevisiae deletion strains, locus YLR342W, strain FKS1 (second series), hits give low values 1.06 | S. cerevisiae deletion strains, locus YLR342W, strain FKS1, hits give low values 0.996 | S. cerevisiae deletion strains, locus YLR357W, strain rsc2, hits give low values 0.998 | S. cerevisiae deletion strains, locus YLR370C, strain arc18, hits give low values 0.994 | S. cerevisiae deletion strains, locus YLR371W, strain rom2, hits give low values 1.01 | S. cerevisiae deletion strains, locus YLR384C, strain iki3, hits give low values 0.995 | S. cerevisiae deletion strains, locus YLR418C, strain cdc73, hits give low values 1.01 | S. cerevisiae deletion strains, locus YML016C, strain PPZ1, hits give low values 1.01 | S. cerevisiae deletion strains, locus YML032C, strain rad52, hits give low values 1.02 | S. cerevisiae deletion strains, locus YML120C, strain ndi1, hits give low values 0.991 | S. cerevisiae deletion strains, locus YML124C, strain tub3, hits give low values 1 | S. cerevisiae deletion strains, locus YMR058W, strain fet3, hits give low values 1 | S. cerevisiae deletion strains, locus YMR078C, strain ctf18, hits give low values 1.01 | S. cerevisiae deletion strains, locus YMR125W, strain sto1, hits give low values 0.999 | S. cerevisiae deletion strains, locus YMR129W, hits give low values 0.995 | S. cerevisiae deletion strains, locus YMR205C, strain PFK2, hits give low values 0.98 | S. cerevisiae deletion strains, locus YMR223W, strain ubp8, hits give low values 1.03 | S. cerevisiae deletion strains, locus YMR231W, strain pep5, hits give low values 1.01 | S. cerevisiae deletion strains, locus YMR263W, strain SAP30, hits give low values 1 | S. cerevisiae deletion strains, locus YMR307W, strain GAS1, hits give low values 1.13 | S. cerevisiae deletion strains, locus YNL067W, strain RPL9B, hits give low values 0.994 | S. cerevisiae deletion strains, locus YNL071W, strain lat1, hits give low values 1 | S. cerevisiae deletion strains, locus YNL128W, strain TEP1, hits give low values 1.02 | S. cerevisiae deletion strains, locus YNL153C, strain GIM3, hits give low values 0.979 | S. cerevisiae deletion strains, locus YNL183C, strain NPR1, hits give low values 1.01 | S. cerevisiae deletion strains, locus YNL209W, strain ssb2, hits give low values 1 | S. cerevisiae deletion strains, locus YNL233W, strain BNI4, hits give low values 1 | S. cerevisiae deletion strains, locus YNL248C, strain rpa49, hits give low values 1.02 | S. cerevisiae deletion strains, locus YNL250W, strain rad50, hits give low values 1 | S. cerevisiae deletion strains, locus YNL271C, strain bni1, hits give low values 1.02 | S. cerevisiae deletion strains, locus YNL298W, strain CLA4, hits give low values 1.01 | S. cerevisiae deletion strains, locus YNL307C, strain MCK1, hits give low values 1.03 | S. cerevisiae deletion strains, locus YNL322C, strain KRE1 (second series), hits give low values 1.01 | S. cerevisiae deletion strains, locus YNL322C, strain KRE1, hits give low values 1.01 | S. cerevisiae deletion strains, locus YNR049C, strain mso1, hits give low values 1 | S. cerevisiae deletion strains, locus YNR052C, strain pop2, hits give low values 1.02 | S. cerevisiae deletion strains, locus YOL006C, strain TOP1, hits give low values 1.06 | S. cerevisiae deletion strains, locus YOL012C, strain htz1 1.14 | S. cerevisiae deletion strains, locus YOL147C, strain pex11, hits give low values 1 | S. cerevisiae deletion strains, locus YOR001W, strain rrp6, hits give low values 0.983 | S. cerevisiae deletion strains, locus YOR061W, strain CKA2, hits give low values 1.01 | S. cerevisiae deletion strains, locus YOR069W, strain VPS5, hits give low values 1.01 | S. cerevisiae deletion strains, locus YOR070C, strain gyp1, hits give low values 1 | S. cerevisiae deletion strains, locus YOR080W, strain dia2, hits give low values 1 | S. cerevisiae deletion strains, locus YOR083W, strain WHI5, hits give low values 1.01 | S. cerevisiae deletion strains, locus YOR106W, strain vam3, hits give low values 1 | S. cerevisiae deletion strains, locus YOR136W, strain idh2, hits give low values 1.01 | S. cerevisiae deletion strains, locus YOR144C, strain elg1, hits give low values 1 | S. cerevisiae deletion strains, locus YOR184W, strain ser1, hits give low values 1.05 | S. cerevisiae deletion strains, locus YOR231W, strain MKK1, hits give low values 1.03 | S. cerevisiae deletion strains, locus YOR265W, strain rbl2, hits give low values 0.996 | S. cerevisiae deletion strains, locus YOR270C, strain vph1, hits give low values 0.905 | S. cerevisiae deletion strains, locus YOR290C, strain snf2, hits give low values 1.03 | S. cerevisiae deletion strains, locus YOR316C, strain cot1, hits give low values 1 | S. cerevisiae deletion strains, locus YPL051W, strain arl3, hits give low values 1 | S. cerevisiae deletion strains, locus YPL055C, strain LGE1, hits give low values 1.01 | S. cerevisiae deletion strains, locus YPL078C, strain atp4, hits give low values 1.01 | S. cerevisiae deletion strains, locus YPL106C, strain sse1, hits give low values 1.03 | S. cerevisiae deletion strains, locus YPL240C, strain hsp82, hits give low values 1.02 | S. cerevisiae deletion strains, locus YPL241C, strain CIN2, hits give low values 1.01 | S. cerevisiae deletion strains, locus YPL256C, strain CLN2, hits give low values 1.04 | S. cerevisiae deletion strains, locus YPR119W, strain clb2, hits give low values 1.01 | S. cerevisiae deletion strains, locus YPR141C, strain kar3, hits give low values 1 | S. cerevisiae deletion strains, locus YPR163C, strain tif3, hits give low values 1 | S. cerevisiae deletion strains, locus YPR167C, strain met16, hits give low values 1.01 | S. cerevisiae deletion strains, strain wtn01, hits give low values 0.998 | S. cerevisiae strains, strain wild type, hits give low values 1.02

Source: PubChem BioAssay AID1159580 (chemical genetic matrix, 2015)
